From PubChem
ST2 inh: inhibitors of human ST2 (IL1RL1) binding to IL-33; Q01638; AlphaLISA ST2-Fc/biotin-IL-33 interaction, 1 h; inhibition, % for hits at 17 µM; 78,000 tested, 2.3% active; in the data active = inhibition above about 30%
Target sequence (Q01638 whole entry, looked up): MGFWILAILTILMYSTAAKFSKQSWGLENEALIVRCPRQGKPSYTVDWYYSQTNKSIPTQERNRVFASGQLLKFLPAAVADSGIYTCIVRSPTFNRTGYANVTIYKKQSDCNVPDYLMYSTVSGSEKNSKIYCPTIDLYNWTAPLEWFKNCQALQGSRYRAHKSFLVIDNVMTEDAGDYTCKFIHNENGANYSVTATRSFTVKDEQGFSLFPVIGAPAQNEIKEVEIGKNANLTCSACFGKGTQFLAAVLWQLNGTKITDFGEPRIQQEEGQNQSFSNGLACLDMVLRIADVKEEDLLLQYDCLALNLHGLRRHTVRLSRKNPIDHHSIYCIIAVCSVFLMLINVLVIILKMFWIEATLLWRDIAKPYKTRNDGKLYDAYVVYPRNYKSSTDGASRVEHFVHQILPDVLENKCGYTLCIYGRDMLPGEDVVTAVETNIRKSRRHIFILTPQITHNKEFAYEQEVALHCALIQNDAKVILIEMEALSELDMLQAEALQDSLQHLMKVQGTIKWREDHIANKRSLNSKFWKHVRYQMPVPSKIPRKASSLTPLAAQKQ
The depositor's hits bear a star. Only a selection was taken, and hits are over-represented in it overall.

What do the screens show for `NS(=O)(=O)c1ccc(NC(=O)c2ccc(-c3ccccc3)cc2)cc1`?
ST2 inh: 30%*

What do the screens show for `C=CCN(Cc1ccccc1C)C(=O)Cn1cnc2ccsc2c1=O`?
ST2 inh: inactive

How did Cc1[nH]c2c(C(=O)N3CCC4(CC3)C(=O)NCCN4C)cccc2c1C do in these assays?
ST2 inh: inactive

Results for COCCCNC(=O)c1cccn2c(=O)c3cc4ccccc4cc3nc12 ?
ST2 inh: 30%*

What do the screens show for `CC(C)Cn1cc(C(=O)NC2CCCC2)c2c3ccccc3n(C)c2c1=O`?
ST2 inh: inactive

Results for COCCCNC(=O)CN1C(=O)/C(=C\c2ccc(Cl)cc2)Sc2ccccc21 ?
ST2 inh: inactive

What do the screens show for `COc1ccccc1OCc1cc(C(=O)NC[C@H]2C[C@H]3C=C[C@@H]2C32CC2)n[nH]1`?
ST2 inh: inactive

How did COc1cc(NC(=O)/C=C/c2ccc(Cl)cc2)ccc1NC(=O)c1ccco1 do in these assays?
ST2 inh: inactive

How did CN(C)c1ccc(CN2CCc3c([nH]c4ccccc34)C2)cc1 do in these assays?
ST2 inh: 32%*

How did CCc1nn(C)c(Cl)c1CN1CCN(C)C(C(=O)O)C1 (stereo not drawn) do in these assays?
ST2 inh: inactive

Results for O=C(Nc1nc(-c2ccc(Cl)cc2)cs1)c1cccs1 ?
ST2 inh: inactive

Results for CCCn1c(N2CCNCC2)nc2c1c(=O)[nH]c(=O)n2C ?
ST2 inh: inactive

What do the screens show for `O=C(Cc1ccc(-n2c(=O)[nH]c3ccsc3c2=O)cc1)N1CCN(c2ccccc2)CC1`?
ST2 inh: inactive

How did CCc1ccc(OCC(=O)Nc2ccc(N3CCN(C(C)=O)CC3)cc2)cc1 do in these assays?
ST2 inh: inactive

Results for COc1ccc(N2CN=c3s/c(=C\c4ccc(OC)c(OC)c4)c(=O)n3C2)cc1 ?
ST2 inh: 35%*

Results for Nc1nnc(/C=C/c2cccc([N+](=O)[O-])c2)s1 ?
ST2 inh: inactive

How did N#Cc1cc([N+](=O)[O-])cnc1Sc1ccccc1 do in these assays?
ST2 inh: 32%*

How did Cc1onc(-c2ccccc2)c1C(=O)Nc1cccc(NC(=O)c2c(-c3ccccc3)noc2C)n1 do in these assays?
ST2 inh: inactive

Results for CN(C)c1ccc(Nc2c([N+](=O)[O-])cc([N+](=O)[O-])c3cccnc23)cc1 ?
ST2 inh: 95%*

How did Cc1[nH]n(-c2ccc([N+](=O)[O-])cc2)c(=O)c1C=NCC(O)c1ccccc1 (stereo not drawn) do in these assays?
ST2 inh: inactive

What do the screens show for `Cc1nnc(-c2ccccc2-c2cccc(CN3CCOCC3)c2)o1`?
ST2 inh: inactive

How did Cc1ccccc1CCN1CCC(CN(C(=O)c2noc3c2CCCC3)C2CCCC2)CC1 do in these assays?
ST2 inh: inactive

What do the screens show for `COc1ccccc1Cc1noc(-c2ccc([N+](=O)[O-])cc2)n1`?
ST2 inh: 47%*

What do the screens show for `O=C(Cn1cnc2c(oc3ccccc32)c1=O)Nc1ccc(Cl)cc1`?
ST2 inh: inactive

How did CCN(CC)c1ccc(C2C(C(=O)Nc3ccc(F)cc3)=C(C)NC3=C2C(=O)CC(C)(C)C3)cc1 (stereo not drawn) do in these assays?
ST2 inh: inactive

What do the screens show for `CC(Sc1nnc2n(C)c3ccccc3n12)C(=O)O` (stereo not drawn)?
ST2 inh: inactive

Results for CCOc1ccc(N2C(=O)CC(N3CCN(c4ccc(F)cc4)CC3)C2=O)cc1 (stereo not drawn) ?
ST2 inh: inactive

How did COc1cc(/C=c2\sc3n(c2=O)CN(c2ccc(C)cc2)CN=3)c([N+](=O)[O-])cc1OC do in these assays?
ST2 inh: 38%*

What do the screens show for `Cc1nc2ccccc2nc1-c1ccc([N+](=O)[O-])cc1`?
ST2 inh: inactive

Results for COCCC1CCCCN1C(=O)c1cccc2[nH]c(C)nc12 (stereo not drawn) ?
ST2 inh: inactive

Results for CCn1cnc2cc(NCc3cccs3)ccc21 ?
ST2 inh: inactive

How did CCc1nn(C)c(Cl)c1CN1CCN(c2ccc(Cl)nn2)CC1 do in these assays?
ST2 inh: inactive

How did O=C(Cn1cnc2c(cnn2-c2ccccc2)c1=O)NC1CCCCC1 do in these assays?
ST2 inh: inactive

What do the screens show for `Cn1c(=O)cc2c3c(c(N4CCCCC4)ccc31)C(=O)c1ccccc1-2`?
ST2 inh: 44%*

How did c1cncc(-c2nnc([C@H]3CCN(Cc4ccncc4)C3)o2)c1 do in these assays?
ST2 inh: inactive

What do the screens show for `COc1ccc(CCNc2oc(COc3ccc(OC)cc3)nc2C#N)cc1`?
ST2 inh: 36%*

How did COc1ccc(NC(=O)C(C)N(c2ccccc2)S(C)(=O)=O)cc1Cl (stereo not drawn) do in these assays?
ST2 inh: inactive

How did CC(=O)Nc1cccc(C(=O)N2CCOC(Cc3ccc(F)cc3)C2)c1 (stereo not drawn) do in these assays?
ST2 inh: inactive

What do the screens show for `CCC(C)(C)C(=O)Nc1ccc(S(=O)(=O)Nc2ncccn2)cc1`?
ST2 inh: inactive

Results for Cc1ccc(-c2nnc3s/c(=C\c4ccc(C)o4)c(=O)n23)cc1 ?
ST2 inh: inactive

How did COc1ccccc1Nc1nc(-c2ccc([N+](=O)[O-])cc2)nc2ccccc12 do in these assays?
ST2 inh: inactive

What do the screens show for `COc1ccccc1C1C(C#N)=C(N)Oc2n[nH]c(C(F)(F)F)c21` (stereo not drawn)?
ST2 inh: inactive

Results for O=C(c1ccccc1OC1CCN(Cc2cccc(F)c2F)CC1)N1CCCC1 ?
ST2 inh: inactive

What do the screens show for `O=C(CCN1CCCO1)N1CCC(c2n[nH]c(=O)n2-c2ccccc2)CC1`?
ST2 inh: inactive

What do the screens show for `COc1cccc(-c2cc(N3CCN(S(=O)(=O)c4ccc(C)cc4C)CC3)ncn2)c1`?
ST2 inh: inactive

How did O=[N+]([O-])c1ccc(N2CCN(Cc3ccc(Br)s3)CC2)cc1 do in these assays?
ST2 inh: 36%*

Results for COc1ccc(/C=c2\sc3n(c2=O)CN(c2cccc(F)c2)CN=3)cc1OC ?
ST2 inh: inactive

How did Cc1cccc(N=C2NC(=O)c3cccc([N+](=O)[O-])c32)c1 do in these assays?
ST2 inh: inactive

How did COc1ccc(CN2CCN(Cc3ccc(C)o3)C(CCO)C2)c(F)c1 (stereo not drawn) do in these assays?
ST2 inh: inactive

Results for O=C1CN(C(=O)c2ccccc2)C(=O)CN1C(=O)c1ccccc1 ?
ST2 inh: inactive

How did CNC(=O)C(C)N(C)Cc1cccc(C(=O)OC)c1 (stereo not drawn) do in these assays?
ST2 inh: inactive

What do the screens show for `CC(C)CCNC(=O)c1ccc2c(c1)N(Cc1ccc(F)cc1Cl)C(=O)CS2`?
ST2 inh: inactive

Results for CN(C)c1ccc(C(=O)N[C@H]2C[C@@H](c3nc(-c4ccccn4)no3)N(C)C2)cc1 ?
ST2 inh: inactive

What do the screens show for `CCOc1ccc(Br)cc1/C=C1\NC(=O)N(Cc2ccc(Cl)cc2)C1=O`?
ST2 inh: inactive

How did O=C(Nc1ccccc1-c1ccccc1)c1ccccc1 do in these assays?
ST2 inh: inactive

What do the screens show for `Cn1cnnc1SCC(=O)N1N=C(c2ccc(Br)cc2)CC1c1ccc(F)cc1` (stereo not drawn)?
ST2 inh: inactive

Results for Cc1ccc(-c2nc3ncccc3o2)cc1NC(=O)COc1ccc(Br)cc1 ?
ST2 inh: inactive

Results for O=C(O)c1ccc(CN2CCN(c3ccc([N+](=O)[O-])cc3)CC2)cc1 ?
ST2 inh: inactive

How did COc1ccc(N2CCSC2C(=O)c2ccccc2)cc1 (stereo not drawn) do in these assays?
ST2 inh: 32%*
